Source: PubChem BioAssay (NCATS)
Records with an inconclusive call do not appear. Activity calls are given as the source filed them. Unless noted, the call rests on the fitted dose curve; in most records, active means well fitted curve in the direction sought with a large enough effect; inconclusive means small, poorly fitted or top-dose-only effect, or another doubt; inactive means no such curve, though single readings can be large; an effect the other way counts as inactive or inconclusive.

Assays:
[1] = Cell Viability - BJ (AID 421; calls by dose curve;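 further: potency means the concentration at half of the fitted maximal effect; cells exposed to compound for 40 hours at 37 °C before readout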); settings: BJ fibroblast viability, qHTS
Summary of the method: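 Luminescent ATP signal (CellTiter-Glo, 20 min at room temperature) served as the read-out of viable BJ cells after 40 hours of compound treatment. Responses were scaled between DMSO and 100 uM tamoxifen, and AC50 values were obtained by Hill modeling.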

[2] = Cell Viability - Jurkat (AID 426;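 active means dose-dependent loss of cell ATP signal giving a full or clear fitted curve, ranked by lower potency value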; further: potency means the concentration at half of the fitted maximal effect); settings: qHTS
Summary of the method: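 qHTS, 1536-well; Jurkat E6-1, 5000 cells/well, complete medium; cpd 40 hr, 37 °C; CellTiter-Glo 20 min RT; luminescence. AC50 by Hill fit.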

[3] = Cell Viability - Hek293 (AID 427;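 active means compounds whose dose-response curve shows a full or clear partial loss of cell viability, called from curve shape rather than a numeric limit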;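 further: potency means the concentration at half of the fitted maximal effect; cells exposed to compound for 40 hours at 37 °C before reading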); settings: qHTS
Summary of the method: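 Luminescent ATP read-out (CellTiter-Glo, 20 min RT) after 40 hr compound exposure at 37 °C in complete medium. Signal normalized to DMSO (basal) and 100 uM tamoxifen (100% inhibition); concentration-response fitted with the standard Hill equation to give AC50.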

[4] = Cell Viability - HepG2 (AID 433; calls by dose curve;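 further: potency means the concentration at half of the fitted maximal effect; potency for ATP loss meaning cytotoxicity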); settings: qHTS
Summary of the method: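 ATP luminescence (CellTiter-Glo) after 40 h compound exposure, 37 °C, HepG2, 1500 cells/well, complete medium. Normalized: DMSO = basal, 100 uM tamoxifen = 100% inhibition. AC50 via standard Hill equation.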

[5] = Cell Viability - MRC5 (AID 434; calls by dose curve;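 further: potency means the concentration at half of the fitted maximal effect; potency reflects cytotoxicity seen as loss of intracellular ATP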); settings: MRC5 lung fibroblast viability, qHTS
Summary of the method: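 MRC5 normal human lung fibroblasts, 1500 cells/well, exposed to compound for 40 hr at 37 C. Cellular ATP was read by CellTiter-Glo luminescence; data normalized to DMSO and 100 uM tamoxifen, with AC50 from Hill fits.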

[6] = Cell Viability - N2a (AID 540); settings: N2a mouse neuroblastoma cell viability; activity change, negative = cytotoxicity: at 92.2 µM (top of the series);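 further: plate controls were DMSO alone for no effect and tamoxifen control for full effect; nearly all actives have a fitted effect of over 45% in size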
Summary of the method: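 Luminescent ATP signal (CellTiter-Glo, 20 min at room temperature) served as the viability read-out after N2a cells were treated with compounds for 40 hours at 37 °C. Concentration-response data were fitted to the Hill equation for AC50.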

[7] = Cell Viability - NIH 3T3 (AID 541); settings: NIH 3T3 cell viability, qHTS; activity change, negative = cytotoxicity: at 92.2 µM (top of the series);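 further: plate controls were DMSO alone for no effect and tamoxifen positive control for full effect; nearly all actives have a fitted effect of over 25% in size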
Summary of the method: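 Luminescent ATP signal (CellTiter-Glo) served as the viability read-out after NIH 3T3 cells were exposed to compounds over a concentration range for 40 hr at 37 °C. Hill-equation modelling of concentration-response data gave AC50.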

[8] = Cell Viability - HUV-EC-C (AID 542); settings: HUV-EC-C endothelial cell viability, qHTS; series mostly up to 92.2 µM; further: on the % scale 0 is the no-effect control and ±100 the full control effect; nearly all actives have a fitted effect of over 35% in size
Summary of the method: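 qHTS cytotoxicity: HUV-EC-C, 1000 cells/well, 5 hr settle, compound 40 hr 37 °C, CellTiter-Glo, luminescence. AC50 via Hill equation.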

[9] = Cell Viability - SK-N-SH (AID 435; calls by dose curve; further: potency means the concentration at half of the fitted maximal effect); settings: SK-N-SH neuroblastoma cell viability qHTS
Summary of the method: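 CellTiter-Glo ATP luminescence, 20 min RT read; cells pre-plated 5 hr, compound 40 hr at 37 °C, 1500 cells/well, complete medium. Normalized DMSO = 0, 100 uM tamoxifen = 100% inhibition; Hill-fit AC50.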

[10] = target: Mitogen-activated protein kinase 10 (Mus musculus) (UniProt Q61831); test: JNK3 AlphaScreen Assay (AID 530; active means well fitted curve in either direction with a large enough effect, not every such curve was filed as active;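 further: kinase came from lysate of stimulated human HepG2 cells; signal reports phosphorylation of biotinylated GST-cJun 1-79 at Ser73 with 10 µM ATP; on the % scale 0 is the no-effect control and ±100 the full control effect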); settings: JNK3 lysate, c-Jun phosphorylation; series mostly up to 57.1 µM
Summary of the method: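 Pre-activated (IL-1β/TNFα) JNK3 in HepG2 lysates phosphorylates biotin-GST-cJun(1-79), 10 uM ATP; anti-phospho-cJun(Ser73) AlphaScreen read at room temperature, pH 7.6 Tris buffer. Compounds pre-incubated 15 min as titrations.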

O=C(O)c1ccc(C(=O)O)cc1
inactive: Potency [1] > 92 µM | Potency [2] > 92 µM | Potency [3] > 92 µM | Potency [4] > 92 µM | Potency [5] > 92 µM | activity change, negative = cytotoxicity [6] 0.102% | Potency [7] | Potency [8]

Cc1c(C(=O)O)cccc1[N+](=O)[O-]
inactive: Potency [1] > 92 µM | Potency [2] > 92 µM | Potency [3] > 92 µM | Potency [4] > 92 µM | Potency [9] > 92 µM | outcome [10] | activity change, negative = cytotoxicity [6] 5.3% | Potency [7] | Potency [8]

O=C1OC(=O)c2c(Cl)c(Cl)c(Cl)c(Cl)c21
inactive: Potency [1] > 92 µM | Potency [2] > 92 µM | Potency [3] > 92 µM | Potency [4] > 92 µM | Potency [9] > 92 µM | activity change, negative = cytotoxicity [6] 4.39% | Potency [7] | Potency [8]

COC(=O)CC#N
inactive: Potency [1] > 92 µM | Potency [2] > 92 µM | Potency [3] > 92 µM | Potency [4] > 92 µM | Potency [9] > 92 µM | outcome [10] | activity change, negative = cytotoxicity [6] -15.8% | Potency [7]

CC(C)=C1CCC(C)CC1=O (configuration not stated)
inactive: Potency [1] > 92 µM | Potency [2] > 92 µM | Potency [3] > 92 µM | Potency [4] > 92 µM | Potency [9] > 92 µM | outcome [10] | activity change, negative = cytotoxicity [6] -3.2% | Potency [7] | Potency [8]

O=[N+]([O-])c1ccc2nc[nH]c2c1
inactive: Potency [1] > 92 µM | Potency [2] > 92 µM | Potency [3] > 92 µM | Potency [4] > 92 µM | Potency [9] > 92 µM | outcome [10] | activity change, negative = cytotoxicity [6] 4.31% | Potency [7] | Potency [8]

CSCCC=O
inactive: Potency [1] > 92 µM | Potency [2] > 92 µM | Potency [3] > 92 µM | Potency [4] > 92 µM | Potency [9] > 92 µM | outcome [10] | activity change, negative = cytotoxicity [6] -17.9% | Potency [8]

CCOc1cc(OCC)c(C(C)=O)cc1OCC
inactive: Potency [1] > 92 µM | Potency [2] > 92 µM | Potency [3] > 92 µM | Potency [4] > 92 µM | Potency [5] > 92 µM | activity change, negative = cytotoxicity [6] -7.23% | Potency [7] | Potency [8]

O=C1CCCCC1
inactive: Potency [1] > 92 µM | Potency [2] > 92 µM | Potency [3] > 92 µM | Potency [4] > 92 µM | outcome [10] | activity change, negative = cytotoxicity [6] -6.92% | Potency [7]

CCCCN(CCO)CCCC
inactive: Potency [1] > 92 µM | Potency [2] > 92 µM | Potency [3] > 92 µM | Potency [5] > 92 µM | outcome [10] | activity change, negative = cytotoxicity [6] -15.2% | Potency [7] | Potency [8]

NCCCCCCN
inactive: Potency [1] > 92 µM | Potency [2] > 92 µM | Potency [3] > 92 µM | Potency [9] > 92 µM | outcome [10] | activity change, negative = cytotoxicity [6] -4.05% | Potency [7] | Potency [8]

Cc1ccc([N+](=O)[O-])c(N)c1
inactive: Potency [1] > 92 µM | Potency [2] > 92 µM | Potency [3] > 92 µM | Potency [5] > 92 µM | outcome [10] | activity change, negative = cytotoxicity [6] -4.55% | Potency [7] | Potency [8]

Cc1ccc2ncccc2c1
inactive: Potency [1] > 92 µM | Potency [2] > 92 µM | Potency [3] > 92 µM | Potency [5] > 92 µM | Potency [9] > 92 µM | outcome [10] | activity change, negative = cytotoxicity [6] 3.92% | Potency [7] | Potency [8]
